Measured values published in PubChem BioAssay (NCI).
About 79,000 compounds went through this panel and 15% of them were active in at least one assay; those are over-represented in the sample as a whole. Active and inactive are the calls of the source. No stated cut-off is given here; in the data, active means growth inhibition above about 70%; inactive means the rest.

Assays:
[1] = NCI Yeast Anticancer Drug Screen. Data for the rad50 strain (AID 155);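 further: 0% = growth of vehicle-only cultures of the same strain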; conditions: S. cerevisiae rad50 strain growth inhibition; at 50.0 µM; stronger effect = higher value
Summary of the method: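 Compounds were tested on a yeast strain with an engineered DNA damage repair alteration; the reported value is growth inhibition normalised to vehicle treatment.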

[2] = NCI Yeast Anticancer Drug Screen. Data for the mec2-1 strain (AID 157); conditions: S. cerevisiae mec2-1 strain, at 50.0 µM, stronger effect = higher value
Summary of the method: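 Compounds were applied to mec2-1 yeast cells. Their growth was then compared with that of vehicle-treated cultures to give growth inhibition.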

[3] = NCI Yeast Anticancer Drug Screen. Data for the sgs1 mgt1 strain (AID 161);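 further: 0% = growth of cultures given vehicle only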; conditions: S. cerevisiae sgs1 mgt1 strain, at 50.0 µM, stronger effect = higher value
Summary of the method: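 Compounds are added to genetically altered yeast, and growth is compared with cultures given vehicle alone to give percent inhibition.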

[4] = NCI Yeast Anticancer Drug Screen. Data for the cln2 rad14 strain (AID 165);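 further: 0% = growth equal to vehicle treated cultures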; conditions: S. cerevisiae cln2 rad14 strain, at 50.0 µM, stronger effect = higher value
Summary of the method: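 Strain: cln2 rad14 yeast, altered in cell cycle control and DNA damage repair. Read-out: growth inhibition vs vehicle.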

[5] = NCI Yeast Anticancer Drug Screen. Data for the bub3 strain (AID 167); conditions: S. cerevisiae bub3 mutant strain, at 50.0 µM, stronger effect = higher value
Summary of the method: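 Growth of a checkpoint-deficient yeast mutant is measured after compound exposure. Values represent inhibition relative to vehicle.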

[6] = NCI Yeast Anticancer Drug Screen. Data for the mlh1 rad18 strain (AID 175); conditions: S. cerevisiae mlh1 rad18 strain growth inhibition; at 50.0 µM; stronger effect = higher value
Summary of the method: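 A repair-deficient yeast strain is exposed to test compound, and growth is scored relative to vehicle-treated controls.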

Measured: growth inhibition

O=c1[nH]c2ccccc2c(=O)n1-c1ccccc1
inactive: [1] -8.1% | [2] -4.45% | [3] -1.05% | [4] -6.05% | [5] -2% | [6] -15.4%

O=C1/C(=C\c2cc3ccccc3c3ccccc23)N2CCC1CC2
inactive: [1] 11.1% | [2] -10.2% | [3] -12% | [4] -7.35% | [5] -3.1% | [6] 1%

CCCCOC(=O)c1ccccc1N
inactive: [1] -4.3% | [2] -15.5% | [3] -4.2% | [4] -1.85% | [5] 0.2% | [6] -3.6%

O=C(CN1CCCCC1)c1ccc(Br)cc1
inactive: [1] 15.7% | [2] 6.1% | [3] 9.4% | [4] -20.9% | [5] -12.4% | [6] 9.55%

c1ccc(-c2sc3cccc[n+]3c2-c2ccccc2)cc1
inactive: [1] -5.3% | [2] 0.6% | [3] -14.5% | [4] -10.4% | [5] 13.4% | [6] -3.35%

COC(=O)C(C)NP(=O)(N1CC1)N1CC1 (centres undefined)
inactive: [1] 1.5% | [2] -2.25% | [3] -5.05% | [4] -10.2% | [5] -7.85% | [6] -14.3%

CC(=O)C(C(C)=O)C(C)=O.CC(=O)C(C(C)=O)C(C)=O.CC(=O)C(C(C)=O)C(C)=O.[Cr]
inactive: [1] 25.2% | [2] 2.8% | [3] 11.2% | [4] 7.25% | [5] -3.6% | [6] 5.25%

O=P(O)(O)c1ccccc1.[Zn+2]
inactive: [1] 13.9% | [2] 16.4% | [3] -0.45% | [4] -14% | [5] 18.1% | [6] 24.2%

CC(Cl)CN1COc2ccc3ccc4c(c3c2C1)CN(CC(C)Cl)CO4 (centres undefined)
inactive: [1] 29.1% | [2] 14.4% | [3] 28.4% | [4] -17.9% | [5] 6% | [6] 34.1%

C[As+](C)(C)c1cccc(N)c1
inactive: [1] -1.6% | [2] -6.6% | [3] -10.1% | [4] -14.8% | [5] -1% | [6] 0.45%

Cc1cc(O)ccc1[N+](=O)[O-]
inactive: [1] 1.15% | [2] -1.2% | [3] 11.8% | [4] 9.6% | [5] 2.9% | [6] 2.95%

C1=C/CCC2NC2C/C=C/CCC/1 (centres undefined)
inactive: [1] -6.8% | [2] -20.4% | [3] -10.6% | [4] -18.4% | [5] -22.8% | [6] -19.6%

O=C1NC(=O)C(C(=O)C(=O)Nc2cc(Cl)ccc2Cl)C(=O)N1
inactive: [1] -7.45% | [2] -25.3% | [3] -20.6% | [4] 4.7% | [5] -22.4% | [6] -12.3%

COc1ccccc1N
inactive: [1] -2.9% | [2] 1.25% | [3] 4.3% | [4] -8.05% | [5] -9.45% | [6] -17.4%

C[Si](C)(C)C#CC#C[Si](C)(C)C.[Ni].[Ni].[Ni].[Ni].[c-]1[c-][c-][cH-][c-]1.[c-]1[c-][c-][cH-][c-]1.[c-]1[c-][c-][cH-][c-]1.[c-]1[c-][c-][cH-][c-]1
inactive: [1] 11.7% | [2] 5.5% | [3] -5.05% | [4] 9.2% | [5] -2.85% | [6] -5.85%

C[C@]12CCC(=O)C=C1CC[C@H]1[C@@H]3CCC(=O)[C@@]3(C)CC[C@@]12F
inactive: [1] -2.35% | [2] -6.1% | [3] 2.25% | [4] -31.8% | [5] -3.7% | [6] -5.75%

O=C(O)c1ccc(Cl)c(Cl)c1.[Ni]
inactive: [1] -19.1% | [2] -16.4% | [3] -4.35% | [4] -11.9% | [5] -23.4% | [6] -19.7%

CC(C)(C)[Si](C)(C)OC(=O)CCCc1ccc(N(CCCl)CCCl)cc1
inactive: [1] 12.1% | [2] -9.9% | [3] -10.2% | [4] 9.4% | [5] -21.7% | [6] -47.1%

O=P1(N(CCCl)CCCl)Nc2cc3ccccc3cc2N1
inactive: [1] -5.65% | [2] -15.7% | [3] -4.45% | [4] -108% | [5] -15.5% | [6] -14.6%

O=C(O)c1ccc([As](=O)(O)O)cc1
inactive: [1] -16.6% | [2] 4.3% | [3] 17.3% | [4] -35.2% | [5] -18.8% | [6] -4.8%

c1cc2c3c(cccc3c1)CC2
inactive: [1] -22.4% | [2] 35.4% | [3] -0.65% | [4] -16.3% | [5] 44.4% | [6] -14.6%

CC(=O)NC(Cc1ccc(N(CCCl)CCCl)cc1)C(=O)NC(CC(C)C)C(=O)O (centres undefined)
inactive: [1] 2.85% | [2] 22.6% | [3] -4.15% | [4] 5.75% | [5] 2.7% | [6] 21.7%

S=P(c1ccccc1)(N1CCOCC1)N1CCOCC1
inactive: [1] 7.8% | [2] -9.85% | [3] 7.65% | [4] -16.4% | [5] 13.4% | [6] -1.9%

CCCO[As](=O)(OCCC)OCCC
inactive: [1] 5.55% | [2] 6.95% | [3] 5.8% | [4] 11.8% | [5] 24.1% | [6] -9.1%

CC(=O)OC1(c2nccc3ccccc23)CCN(Cc2ccccc2)CC1
inactive: [1] 17.8% | [2] 9.45% | [3] 6.8% | [4] -8.3% | [5] 7.25% | [6] 12%

CC([NH-])C(C)[NH-].CC([NH-])C(C)[NH-].CC([NH-])C(C)[NH-].[Cr+6] (centres undefined)
inactive: [1] 9.9% | [2] 22.8% | [3] 10.7% | [4] 2% | [5] 1.9% | [6] 8.15%

CCOP(=O)(OCC)/C(C#N)=C/c1ccc(C#N)cc1
inactive: [1] 30.6% | [2] 15.8% | [3] 10.8% | [4] 12.3% | [5] 14.7% | [6] 55.2%

O=C(CF)NCCCl
inactive: [1] -3.45% | [2] -8.8% | [3] -1.65% | [4] 9.5% | [5] 9.65% | [6] 1.45%

CC1(C)OP(=O)(O)C=C1[Se]c1ccccc1
inactive: [1] 19.2% | [2] 11.2% | [3] 24.4% | [4] 4.95% | [5] -3.2% | [6] 26.6%

O=[N+]([O-])c1cccc2cccc([N+](=O)[O-])c12
inactive: [1] -7.45% | [2] -28.1% | [3] -10.3% | [4] -86.7% | [5] -35% | [6] 11.3%

CC(C)(OOC(C)(C)c1ccccc1)c1ccccc1
inactive: [1] -13.1% | [2] -16% | [3] 4.6% | [4] -40.9% | [5] 6.05% | [6] -8.95%

CCCCC(CC)C(=O)O.[Sn] (centres undefined)
inactive: [1] -20.5% | [2] -9.1% | [3] -10.3% | [4] -10.4% | [5] -20.9% | [6] -15.8%

CC(O)C[As](=O)(O)c1ccccc1Cl (centres undefined)
inactive: [1] 2.85% | [2] 25.5% | [3] -17.3% | [4] -2.55% | [5] 14.4% | [6] -16.6%

O=C1NC(=O)C(CCC(=O)c2ccc3ccccc3c2)C(=O)N1
inactive: [1] -29.1% | [2] -22.8% | [3] -57.6% | [4] -10.8% | [5] -34.8% | [6] -25.8%

CCCC1(CCS)C(=O)NC(=O)NC1=O
inactive: [1] -12.9% | [2] -33.7% | [3] -13.3% | [4] 5.25% | [5] 2.3% | [6] 9.15%

S=c1nccc[nH]1
inactive: [1] 37.5% | [2] 24.2% | [3] 34.5% | [4] 37.5% | [5] 0.35% | [6] 17.4%

CC(C)(C)N1OC1C(Cl)(Cl)Cl (centres undefined)
inactive: [1] -20.6% | [2] -9.55% | [3] -23% | [4] -18.3% | [5] -4.95% | [6] 10.4%

CC1(C)C2=CC[C@H]3[C@@H]4CC[C@H](O)[C@@]4(C)CC[C@@H]3[C@@]2(C)CC[C@@H]1O
inactive: [1] -2.6% | [2] -16.4% | [3] -4.75% | [4] -19.4% | [5] 5.35% | [6] -3.15%

COc1cc(-c2[nH]ccc2Cl)oc1C1=C2N=C3C=C2C(C(C)C)C1CCCCCCCC3 (centres undefined)
active: [1] 85.3% | [2] 83.6% | [3] 89% | [4] 89.1% | [5] 88.3% | [6] 89.6%
